Among the data in PubChem BioAssay (NCI) are growth values, retold here.

About 83,000 compounds went through this panel and 20% of them were active in at least one assay; those are over-represented in the sample as a whole.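 Compound tested at a single concentration for 48 hours in 96-well plates; a percent growth value below 10 was scored as active.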 Unmarked numbers belong to inactive results. Activity calls are given as the source filed them.

The subject of this assay is MOLT-4 leukemia. As to the kind of experiment: NCI-60 one-dose screen, 48 h (100 = growth as untreated, 0 = no growth, -100 = all killed). The note with it: 10 µM. The protocol: Growth inhibition of the MOLT-4 human tumor cell line is measured as a screen for anti-cancer activity. Cells are grown in 96 well plates and exposed to the test compound for 48 hours. Compounds are tested at a single concentration, which is 10^-5 M for most compounds. The reported endpoint is percent growth (GI% or GIPRCNT), where numbers from 0 - 100% represent growth inhibition, and numbers from -100% - 0 represent cell death. For example, a value of 40 represents 60% growth inhibition. A value of 0 means no net growth occurred over the course of the experiment. A value of -40 indicates 40% of cells at the beginning of the experiment died by the end of the experiment. A value of -100 means all cells are dead at the end of the experiment.
NCI-60 Human Tumor Cell Lines Screen was performed using the standard one-dose NCI protocol, which is described in more detail at https://dtp.cancer.gov/discovery_development/nci-60/default.htm.
Compounds with GIPRCNT values below 10 were considered active. Activity score was based on GIPRCNT using the following formula: […]
Score is 0 for GIPRCNT values of 100 or above, 50 for GIPRCNT values of 0, and 100 for GIPRCNT values of -100.
`C[CH2][Sn]([CH2]C)([CH2]C)[NH]S(=O)(=O)c1ccc(C)cc1`: the growth was 101%.

For `CCOc1c(Cl)cc(CNC(C)C(O)c2ccccc2)cc1OC` (stereo not given), the growth is 41.9%.

Take `CC(C)(O)/C=C/C(=O)[C@](C)(O)[C@H]1[C@H](O)C[C@@]2(C)[C@@H]3CC=C4[C@@H](C=C(O)C(=O)C4(C)C)[C@]3(C)C(=O)C[C@]12C`: the growth was -15.1% (active).

`C=CCN1C(=O)C(CC)(CCC(C)C)C(=O)NC1=S` (stereo not given): the growth is 96.6%.

As to `C=CCC1(CC)C(=O)NC(=S)NC1=O`, the growth was 93.2%.

Take `CCN(CC)CCOc1c(C(C)C)cccc1C(C)C`: the growth is 102%.

Take `NC(=O)C(Cl)Cl`: the growth was 109%.

In the case of `CNC(=O)Oc1ccccc1-c1ccccc1`, the growth is 96%.

Turning to `O=C(CCc1ccco1)NC1CCN(CC2(c3ccc(Cl)cc3)CCC2)CC1`, the growth was -11.7% (active).

For `O1[As]2O[As]3O[As]1O[As](O2)O3`, the growth was 10.7%.

For `CC1(C)N=C(N)N=C(N)N1c1ccc(CCCCc2ccc(S(=O)(=O)F)cc2)c(Cl)c1`, the growth was 18.2%.

As for `Oc1ccc(O)c2c1C1(Cl)C(Cl)=C(Cl)C2(Cl)C1(Cl)Cl`, the growth was 54.3%.

Turning to `Cc1cc([N+](=O)[O-])c(Cl)cc1NS(=O)(=O)c1ccccc1`, the growth is 74.5%.

For the compound `C#CC1(O)CCC2(C)C(CCC3C4CCC(=O)C4(C)CCC32)C1` (stereo not given), the growth is 97.3%.

In the case of `CC(=O)O[C@H]1CCC2(C)C(=CCC3C2CCC2(C)/C(=N/OC(=O)c4ccc(N(CCCl)CCCl)cc4)CCC32)C1` (stereo not given in full), the growth was 3.85% (active).

With `C[C@]12CC[C@@H]3c4ccc(OC(=O)Cc5ccc(N(CCCl)CCCl)cc5)cc4CC[C@H]3[C@@H]1CC[C@@H]2OC(=O)Cc1ccc(N(CCCl)CCCl)cc1`, the growth is 104%.

Turning to `CCCCCCCCCCOc1ccc(C(=O)Oc2ccc(CSP3(=O)OCC4OC(n5ccc(=O)[nH]c5=O)C(F)C4OP(=O)(O)OCC4OC(n5cnc6c(N)ncnc65)C(F)C4O3)cc2)cc1` (stereo not given), the growth is 68.4%.

For `[N-]=[N+]=NC(C(=O)O)c1ccccc1` (stereo not given), the growth was 87.4%.

With `CC(=O)Oc1ccc(Cl)cc1`, the growth is 90.3%.

Turning to `[O]=[Sn]([CH]1CCCCC1)[CH]1CCCCC1`, the growth was 6.59% (active).

`[Br][Pb]([c]1ccccc1)([c]1ccccc1)[c]1ccccc1`: the growth was -24.4% (active).

For `CCC[CH2][Sn]([CH2]CCC)([CH2]CCC)[O]C(=O)c1ccc(Cl)cc1Cl`, the growth was -16.6% (active).

As to `COc1cc(CNCCc2ccc(Cl)cc2)cc(OC)c1O`, the growth is 37.3%.

On to `CC(C)CCC[C@@H](C)[C@H]1CC[C@H]2[C@@H]3CC=C4C[C@@H](OC(=O)Cc5ccc(N(CCCl)CCCl)cc5)CC[C@]4(C)[C@H]3CC[C@]12C`, for which the growth is 99.8%.

As for `CC(=O)O[C@H]1C[C@H](O[C@H]2[C@@H](O)C[C@H](O[C@H]3[C@@H](O)C[C@H](O[C@H]4CC[C@@]5(C)C(CCC6C5C[C@@H](O)[C@]5(C)[C@@H](C7=CC(=O)OC7)CC[C@]65O)C4)O[C@@H]3C)O[C@@H]2C)O[C@H](C)[C@H]1O[C@@H]1O[C@H](CO)[C@@H](O)[C@H](O)[C@H]1O` (stereo not given in full), the growth was -32.1% (active).

Consider `CC(C)OC(=S)[S-].[Au+].c1ccc([PH+](c2ccccc2)c2ccccc2)cc1`, for which the growth is 10.9%.

Take `CN1CCN(C(=O)COc2ccc(/C=C3\CC4C5CC=C6CC(Cl)CCC6(C)C5CCC4(C)C3=O)cc2)CC1` (stereo not given): the growth is 59.3%.

`ClCCN(CCCl)C(c1ccccc1)c1ccc(Cl)cc1` (stereo not given): the growth is -3.35% (active).

As to `CC[CH2][Pb]([CH2]CC)([CH2]CC)[O]C(=O)C(F)(F)F`, the growth was -27.8% (active).

For `N#[N+]c1nc2nc(N)[nH]c(=O)c2[nH]1`, the growth was 103%.

Regarding `N#CC(C#N)=Cc1ccc2ccccc2c1`, the growth is 107%.

For `O=CN1N=C(c2ccc3c(c2)OCO3)CC1c1sc(N(CCCl)CCCl)nc1Cl` (stereo not given), the growth was 79.3%.

`Cc1ccc(N)cc1[As]=[As]c1cc(N)ccc1C` (stereo not given): the growth is -29.9% (active).

Regarding `C1CNC2CCCC2C1` (stereo not given), the growth is 116%.

Take `Oc1ccccc1OB(Oc1ccccc1O)N(CCCl)CCCl`: the growth is 57.6%.

In the case of `CC(=O)O[C@@H]1C2=C(C)C3(CC3)[C@@](C)(O)C(=O)C2=C[C@@]1(C)CO`, the growth was 5.2% (active).

Regarding `O=c1cc[nH]c(=O)o1`, the growth was 97.4%.

For `n1nc(-c2nonc2-c2nn[nH]n2)n[nH]1`, the growth was 110%.

On to `O=S(=O)(O)c1ccc(-c2ccc([As](=O)(O)O)cc2)cc1`, for which the growth was 101%.

Take `CO[C@@H](c1ccccc1Cl)[C@H](C)OC(N)=O`: the growth was 107%.
